{"source": "paper PMC4336329", "about": "(PLoS ONE, 2015)", "note": "In all, about 310,000 compounds went through this assay and about 14,000 (4.5%) showed an effect of 50% or more. Effects have a minus sign here. The sample holds strong results, similar compounds and a random draw of the others, so the mix is not that of the screen.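 Note: peak tail current of the secondary pulse compared with the same well before compound.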", "data": [{"target": "human ether-à-go-go-related gene (hERG) potassium channel (human, UniProt Q12809)", "sequence (Q12809 whole entry, looked up)": "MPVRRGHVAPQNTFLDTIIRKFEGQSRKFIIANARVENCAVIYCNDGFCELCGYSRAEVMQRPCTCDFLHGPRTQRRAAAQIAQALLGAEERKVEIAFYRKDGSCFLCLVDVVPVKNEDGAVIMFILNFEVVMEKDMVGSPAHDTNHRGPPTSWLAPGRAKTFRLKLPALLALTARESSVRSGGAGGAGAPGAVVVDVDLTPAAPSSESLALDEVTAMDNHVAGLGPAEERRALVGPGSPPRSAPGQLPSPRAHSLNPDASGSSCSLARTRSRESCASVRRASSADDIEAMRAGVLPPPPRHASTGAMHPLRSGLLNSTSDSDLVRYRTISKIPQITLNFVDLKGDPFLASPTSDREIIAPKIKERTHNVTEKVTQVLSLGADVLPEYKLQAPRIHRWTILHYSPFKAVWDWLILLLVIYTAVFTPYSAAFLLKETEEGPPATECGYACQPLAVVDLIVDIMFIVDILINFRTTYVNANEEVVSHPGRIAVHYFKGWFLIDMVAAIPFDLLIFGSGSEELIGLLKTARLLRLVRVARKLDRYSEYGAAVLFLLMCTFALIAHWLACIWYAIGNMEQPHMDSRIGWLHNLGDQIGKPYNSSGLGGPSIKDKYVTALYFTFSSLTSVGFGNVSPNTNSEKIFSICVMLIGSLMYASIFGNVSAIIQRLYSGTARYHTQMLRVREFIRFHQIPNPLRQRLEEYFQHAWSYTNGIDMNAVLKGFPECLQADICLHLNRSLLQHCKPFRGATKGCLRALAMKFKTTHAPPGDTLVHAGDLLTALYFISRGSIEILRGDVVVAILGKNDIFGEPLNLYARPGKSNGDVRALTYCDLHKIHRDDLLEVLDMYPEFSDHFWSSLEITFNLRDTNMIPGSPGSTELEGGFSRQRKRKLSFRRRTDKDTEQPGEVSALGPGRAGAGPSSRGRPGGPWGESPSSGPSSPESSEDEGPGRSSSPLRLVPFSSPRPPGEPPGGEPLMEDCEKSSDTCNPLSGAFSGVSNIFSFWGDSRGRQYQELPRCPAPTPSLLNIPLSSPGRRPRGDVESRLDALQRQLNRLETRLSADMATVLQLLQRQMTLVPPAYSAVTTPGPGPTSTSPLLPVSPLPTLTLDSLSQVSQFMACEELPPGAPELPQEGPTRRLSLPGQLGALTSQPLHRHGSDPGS", "test": "primary screen, population patch clamp on CHO cells stably expressing hERG; higher = less effect of the substance", "units": {"hERG current change (%, negative = inhibition) at 10uM": "%"}, "values": [{"smiles": "O=C(NNC(=O)C1CC(=O)N(Cc2ccccc2)C1)c1ccc(F)cc1", "note": "(stereo not shown)", "hERG current change (%, negative = inhibition) at 10uM": 2.46}, {"smiles": "Cc1ccc(NC(=S)NNC(=S)NC2CCCCC2)cc1", "hERG current change (%, negative = inhibition) at 10uM": 21}, {"smiles": "COc1ccc(C/C(C)=N/NC(=O)c2ccncc2)cc1", "hERG current change (%, negative = inhibition) at 10uM": -7.41}, {"smiles": "COc1ccc(C)cc1NC(=O)C1CCN(C(=O)C2CC(=O)N(c3ccc(C)cc3)C2)CC1", "note": "(stereo not shown)", "hERG current change (%, negative = inhibition) at 10uM": -23.1}, {"smiles": "CCOc1ccc2oc(C(=O)N3CCN(c4ccccc4OCC)CC3)c(C)c2c1", "hERG current change (%, negative = inhibition) at 10uM": -52.6}, {"smiles": "COc1ccc(CC(=O)c2ccc(O)cc2O)cc1", "hERG current change (%, negative = inhibition) at 10uM": -3.19}, {"smiles": "C=CCNC(=S)N1CCN(CCN=CC2=C(O)CC(c3cccs3)CC2=O)CC1", "note": "(stereo not shown)", "hERG current change (%, negative = inhibition) at 10uM": -49.1}, {"smiles": "COC(=O)c1[nH]c2cc(OC)ccc2c1NC(=O)CCN1CCSCC1", "hERG current change (%, negative = inhibition) at 10uM": 7.01}, {"smiles": "CCOc1ccc(/C=N/NC(=O)c2[nH]ncc2Br)c(O)c1", "hERG current change (%, negative = inhibition) at 10uM": 4.05}, {"smiles": "COc1cccc(N2CCN(CC(=O)Nc3ccc(S(=O)(=O)N4CCCCCC4)cc3)CC2)c1", "hERG current change (%, negative = inhibition) at 10uM": -21.9}, {"smiles": "Cc1ccc(C(=O)COc2cc(O)c3c(=O)cc(-c4ccccc4)oc3c2)cc1", "hERG current change (%, negative = inhibition) at 10uM": 24.6}, {"smiles": "Cc1ccc(NS(=O)(=O)c2cccc(C(=O)NCC3CCCO3)c2)cc1", "note": "(stereo not shown)", "hERG current change (%, negative = inhibition) at 10uM": -10}, {"smiles": "COC(=O)c1ccc(NC(=O)CN2CCN(S(=O)(=O)c3ccc(Br)cc3)CC2)cc1", "hERG current change (%, negative = inhibition) at 10uM": -31.4}, {"smiles": "CCOC(=O)C1CCN(CCCSc2ccc(C)cc2)CC1.Cl", "hERG current change (%, negative = inhibition) at 10uM": -71}, {"smiles": "O=C(NC1(c2ccccc2)CC1)C1CCC(=O)N(Cc2ccc(Cl)cc2)C1", "note": "(stereo not shown)", "hERG current change (%, negative = inhibition) at 10uM": -24.1}, {"smiles": "COC(=O)c1c(NC(=O)CSc2nnnn2-c2ccccc2)sc2c1CCC(C(C)(C)C)C2", "note": "(stereo not shown)", "hERG current change (%, negative = inhibition) at 10uM": -1.38}, {"smiles": "O=C(COc1ccc2c3c(c(=O)oc2c1)CCC3)NC1CCN(Cc2ccccc2)CC1", "hERG current change (%, negative = inhibition) at 10uM": -24.9}, {"smiles": "O=C(N/N=C/c1c(O)ccc2ccccc12)Nc1ccccc1", "hERG current change (%, negative = inhibition) at 10uM": 16.3}, {"smiles": "O=C(O)C1Cn2c(nc3c(c2=O)C2(CCCC2)Cc2ccccc2-3)S1", "note": "(stereo not shown)", "hERG current change (%, negative = inhibition) at 10uM": 17.3}, {"smiles": "CCCn1c(SCC(=O)Nc2ccc3c(c2)OCCO3)nnc1-c1ccco1", "hERG current change (%, negative = inhibition) at 10uM": -66.1}, {"smiles": "COc1ccc(-n2c(SCCNCCO)nc3sc4c(c3c2=O)CCCC4)cc1", "hERG current change (%, negative = inhibition) at 10uM": -55.7}, {"smiles": "Cc1ccc2nc3c(cc(C(N)=S)c(=N)n3CCCOC(C)C)c(=O)n2c1", "hERG current change (%, negative = inhibition) at 10uM": -74.4}, {"smiles": "CCCCN(CC)CCCNC(=O)c1ccc(CS(=O)(=O)c2c(Cl)cccc2Cl)o1", "hERG current change (%, negative = inhibition) at 10uM": -55.4}, {"smiles": "COCCN(C(=O)C1CC(=O)N(Cc2ccccc2)C1)c1nc(-c2ccc([N+](=O)[O-])cc2)cs1", "note": "(stereo not shown)", "hERG current change (%, negative = inhibition) at 10uM": -29.7}, {"smiles": "COc1cccc(-c2nn(-c3ccc(C)cc3)cc2C(=O)NCC2CCCO2)c1", "note": "(stereo not shown)", "hERG current change (%, negative = inhibition) at 10uM": -62.2}, {"smiles": "CCOC(=O)C1CCCN(C2=NC(=O)/C(=C/c3ccc(OC)c(OC)c3)S2)C1", "note": "(stereo not shown)", "hERG current change (%, negative = inhibition) at 10uM": -22.8}, {"smiles": "Cc1nc2c(-c3ccccc3)c(C)nn2c(C)c1CCC(=O)N1CCOCC1", "hERG current change (%, negative = inhibition) at 10uM": -33.9}, {"smiles": "Cn1c(N)c(C(=O)COC(=O)COc2ccc(C#N)cc2)c(=O)n(C)c1=O", "hERG current change (%, negative = inhibition) at 10uM": -24}]}]}
